We go through 30 compounds from PubChem BioAssay AID2825 (Sanford-Burnham Center for Chemical Genomics, 2010).

Screen size: about 330,000 compounds; about 1,300 (0.39%) were called active.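 How the source made its calls: active means inhibition of 50% or more; inactive means inhibition below 50%.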 The entries come from a sample that favours actives as a whole.

This assay can be described thus: NALP3 inflammasome inhibitors in reconstituted yeast, primary screen, luminescence, uHTS (AID 2825).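 Further: plate controls were induced DMSO wells for no effect and uninduced yeast grown without galactose for full effect.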 As to conditions: Yeast reconstituted NLRP3/ASC/caspase-1, beta-gal luminescence, 24 h; at 10 µM; stronger effect = higher value.
For the compound `Cc1ccc(-c2nc3ccccc3c(=O)n2-c2ccc(Br)cn2)cc1`, the inhibition was 54.6% (active).

As to `CNC(=S)N/N=C1\C2CN3CCN(C2)CC1(c1ccccc1)C3`, the inhibition is 2.33% (inactive).

With `COC(=O)C1=C(c2ccc3ccccc3c2)C[C@@H]2CC[C@H]1N2C(=O)NCCO`, the inhibition was -5.73% (inactive).

As to `O=C(C1CC(=O)N(C2CCCC2)C1)N1CCC2(CC1)OCCO2` (stereo not given), the inhibition is 25.3% (inactive).

Take `O=c1c2ccccc2nc(-c2ccco2)n1-c1ccc(Br)cn1`: the inhibition is 15.6% (inactive).

In the case of `O=c1c2ccccc2nc(-c2ccccc2)n1-c1ccccn1`, the inhibition was -1.57% (inactive).

In the case of `COC(=O)C(O)(c1ccc(NC(=O)c2ccco2)c(OC)c1)C(F)(F)F` (stereo not given), the inhibition was 6.52% (inactive).

Turning to `N=c1ccccn1Cc1ccccc1`, the inhibition is 1.04% (inactive).

Regarding `CCN1CCN(c2nc3c(c(=O)[nH]2)CCC3)CC1`, the inhibition is 9.34% (inactive).

With `COCCNC(=O)CN1C2CCC1CC(O)(c1cccnc1)C2` (stereo not given), the inhibition was 21.8% (inactive).

`Cc1cc2ccccn2c1C(C[N+](=O)[O-])c1c(F)cccc1Cl` (stereo not given): the inhibition was 58.8% (active).

Regarding `C/C=C/CC1(CC)C(=O)NC(=S)NC1=O`, the inhibition was 0.922% (inactive).

For the compound `C[C@]12CCC3C(CC[C@H]4C[C@@H](O)CC[C@]34C)C1C[C@@H](O)[C@H]2O` (stereo not given in full), the inhibition is 50.2% (active).

With `CC1=C2C(=O)C3C(CC=C4CC(OC5OC(O)C(O)C(O)C5CO)CCC43C)C2CCC12OC1CC(C)CNC1C2C` (stereo not given), the inhibition is 32.4% (inactive).

As for `c1cc2c(cc1[C@H]1OC[C@H]3[C@@H]1CO[C@@H]3c1ccc3c(c1)OCO3)OCO2`, the inhibition was 15.5% (inactive).

`COc1ccc2[nH]c3c(c2c1)CCN[C@H]3C`: the inhibition was 10% (inactive).

As for `C[C@]12CC[C@H](O)CC1=C([N+](=O)[O-])CC1C2CC[C@@]2(C)C1CC[C@@H]2O` (stereo not given in full), the inhibition was 21.9% (inactive).

As for `Cc1ccc2c(c1)=C/C(=C\c1c(O)[nH]c(=O)[nH]c1=O)C(=O)N=2`, the inhibition is 8.15% (inactive).

Regarding `C[N+]1(C)CCOC(O)(c2ccc(-c3ccc(C4(O)C[N+](C)(C)CCO4)cc3)cc2)C1` (stereo not given), the inhibition is 5.92% (inactive).

For `CSC1=NP(=S)(SC)N(C)c2nc3n(c21)CCC3` (stereo not given), the inhibition was 14.6% (inactive).

With `Cc1nc2nc(C)c(CCC(=O)N3CCC4(CC3)OCCO4)c(C)n2n1`, the inhibition was 11.1% (inactive).

Turning to `CN(C)P(=S)(Nc1ccccc1)C(Cl)(Cl)Cl` (stereo not given), the inhibition was 24.4% (inactive).

Regarding `c1cc2c(cc1C1OCC3C(c4ccc5c(c4)OCO5)OCC13)OCO2` (stereo not given), the inhibition is 16.8% (inactive).

In the case of `CCCCCCCCCCCCn1ccc(=N)cc1`, the inhibition was 74.5% (active).

Regarding `NCCc1ccc(S(=O)(=O)F)cc1`, the inhibition is 13.1% (inactive).

On to `O=C1/C(=C\c2ccc3c(c2)OCO3)N2CCC1CC2`, for which the inhibition is 50.3% (active).

As for `C[C@]12CC[C@H](O)C[C@H]1CC[C@@H]1C2CC[C@]2(C)[C@@H](C3=CC(=O)OC3)[C@@H](O)C[C@]12O` (stereo not given in full), the inhibition is 8.26% (inactive).

Regarding `C[C@]12CCC3C(CC[C@H]4C[C@@H](O)CC[C@]34C)C1CC[C@@H]2O` (stereo not given in full), the inhibition is 63.7% (active).

As for `Cc1cc(OCc2cc(C(=O)O)oc2C)c2c3c(c(=O)oc2c1)CCCC3`, the inhibition was 13.3% (inactive).

`CN(C)CC1CCCCC1=O` (stereo not given): the inhibition is 16.4% (inactive).

Usually inhibition stands for the relative decrease from the control value, in per cent.
